Test results taken from PubChem BioAssay (Tox21).
“And” between values parts separate entries of the source, which are not always exact repeats. Equal entries are not always repeated. Results filed as inconclusive are left out. The source made the active and inactive calls. Calls follow the shape of the dose curve; as a rule, active = well fitted cell-killing curve with a large enough effect in the repeat runs; inconclusive = weak or mixed curves, or effect the other way; inactive = no such curve, though single readings can be large or run the other way.

Assay: qHTS assay to identify small molecule antagonists of the sonic hedgehog signaling (Shh) pathway - cell viability counter screen (AID 1259367); also: nearly all actives have a fitted effect of over 55% in size
Conditions: NIH/3T3 Gli1-Luc viability, CellTiter-Fluor, 24 h; series mostly up to 92.4 µM; viability change, negative = cytotoxic: at the top concentration
From the text: National Center for Advancing Translational Sciences [NCATS]
NIH Chemical Genomics Center [NCGC]
U.S. Environmental Protection Agency [EPA]
National Institutes of Environmental Health Sciences [NIEHS]
National Toxicology Program [NTP]
U.S. Food and Drug Administration [FDA]
The sonic hedgehog (Shh) pathway is essential for normal embryonic development. Dysregulation of the Shh pathway can cause severe developmental defects in organs. Therefore chemicals that interfere with the pathway are potential developmental toxicants. A cell line designated 3T3Gli1-Luc (DMB/OARSA/CFSAN/FDA, Laurel, MD), a NIH/3T3 derived clone containing stably integrated Gli1-Luc reporter is used to detect chemical interference of the Shh pathway, by changes in the expression of the firefly Luc gene under the control of the Gli1 transcriptional response element. This cell line was used to screen Tox21 libraries for identifying and prioritizing the potential developmental toxicants that interfere Shh pathway. Conditioned medium-stimulated mode was used to screen for chemicals inhibiting Shh signaling. The cytotoxicity of the compounds was tested in parallel by measuring the cell viability using CellTiter-Fluor assay system (Promega, Madison, WI) in the same wells.
Tox21 Assay Protocol Summary:
3T3 Gli1-Luc cells were dispensed at 2,000 per well in 5uL of culture medium into white solid bottom 1536-well plates (Greiner Bio-One, Monroe, NC) using a Multidrop Combi (Thermo Scientific, Waltham, MA) dispenser. The assay plates were incubated at 37 C and 5% CO2 for 4hr, and then 23nL of compounds dissolved in DMSO and positive control were transferred using a Pintool station (Wako, San Diego, CA). The compound transfer was followed by the addition of 1ul conditioned medium or assay buffer using two separate tips of Flying Reagent Dispenser (FRD, Aurora Discovery, San Diego, CA). The assay plates were incubated at 37C and 5% CO2 for 24hr. For viability read, after 23hr of compound treatment, 1uL of CellTiter-Fluor reagent (Promega Corporation, Madison, WI) was added to each well of the assay plates using Flying Reagent Dispenser (FRD, Aurora Discovery, San Diego, CA) and incubated the assay plates at 37C for 1hr. The fluorescence signal was quantified using a ViewLux plate reader (Perkin Elmer, Shelton, CT).
% is scaled to controls: 0 for no effect and ±100 for the full control effect; potency is read from the fitted curve at half-maximal effect.

Structure (SMILES) | viability change, negative = cytotoxic | Potency
CCCCC/C=C\C/C=C\C/C=C\C/C=C\CCCC(=O)NCC(=O)O | 0.799% [at 42.5 µM] (inactive) | –
Nc1c(Cl)c(Cl)c(Cl)c(Cl)c1Cl | -5.43% (inactive) | –
CNC(=O)CSP(=O)(OC)OC | 1.48% (inactive) | –
CNN | 0.143% (inactive) | –
C=CC(=O)[O][Sn]([CH2]CCC)([CH2]CCC)[CH2]CCC | – | 1.09 µM (active)
C[C@]12CC[C@H]3[C@@H](CCC4=CC(=O)CC[C@@H]43)[C@@H]1CC[C@@H]2OC(=O)CCc1ccco1 | 0.594% [at 42.5 µM] (inactive) | –
CCOP(=O)(OCC)Oc1cc(C)nc(C(C)C)n1 | 1.95% (inactive) | –
S=C=NCCc1ccccc1 | 17.4% (inactive) | –
CCCN | 1.38% (inactive) | –
CN1[C@@H]2CC[C@H]1CC(O)C2 (stereo not given in full) | -0.939% (inactive) | –
Oc1cccc(Cl)c1Cl | 1.58% (inactive) | –
Oc1ccc([C@H]2CNCc3c2ccc(O)c3O)cc1O | -23.7% [at 42.5 µM] (inactive) | –
C[N+]1(C)[C@@H]2CC[C@H]1CC(OC(=O)C(CO)c1ccccc1)C2 (stereo not given in full) | 4.08% [at 42.5 µM] (inactive) | –
CSC(C)(C)/C=N/O | 0.664% (inactive) | –
CO/N=C(/C1=NOCCO1)c1ccccc1Oc1ncnc(Oc2ccccc2Cl)c1F | -24.4% (inactive) | –
C=CCBr | 3.72% (inactive) | –
Oc1cc(Cl)cc(Cl)c1 | -17.5% (inactive) | –
O=C(CCCCl)c1ccc(F)cc1 | -0.201% [at 42.5 µM] (inactive) | –
CCCCC(CC)COC(=O)OOC(C)(C)C (stereo not given) | 6.14% (inactive) | –
C=Cc1cccc(CCl)c1 | 6.38% [at 240 µM] (inactive) | –

Structure (SMILES) | viability change, negative = cytotoxic | Potency
C[C@@H]1CC2=CC(=O)CC[C@@H]2[C@H]2CC[C@@]3(C)[C@@H](CC[C@]3(C)O)[C@@H]21 | 0.436% [at 42.5 µM] (inactive) | –
COc1nc(C)nc(NC(=O)NS(=O)(=O)c2ccccc2Cl)n1 | 0.869% (inactive) | –
CN(C)C(=S)SSC(=S)N(C)C | – | 191 nM (active) and 611 nM (active) and 1.19 µM (active)
[O-][Cl+3]([O-])([O-])O | 8.06% (inactive) | –
CC1(C)C(C=C(Cl)Cl)C1C(=O)OC(C#N)c1ccc(F)c(Oc2ccccc2)c1 (stereo not given) | 3.65% (inactive) | –
Clc1ccc(C(Cl)(Cl)Cl)cc1Cl | 1.7% (inactive) | –
CC(C)C(Br)C(=O)NC(N)=O (stereo not given) | 6.09% [at 42.5 µM] (inactive) | –
O=C1C(Cl)=C(Cl)C(=O)C(Cl)=C1Cl | – | 60.9 µM (active) and 24.3 µM (active)
ClC1(Cl)C2(Cl)C3(Cl)C4(Cl)C(Cl)(Cl)C5(Cl)C3(Cl)C1(Cl)C5(Cl)C24Cl (stereo not given) | 2.58% (inactive) | –
CCCCC(CC)COC(=O)c1ccccc1C(=O)OCC(CC)CCCC (stereo not given) | 0.373% (inactive) | –
Cc1cnc2c(C(=O)O)c(Cl)ccc2c1 | 2.81% (inactive) | –
O=c1[nH]c2cc(Cl)ccc2n1C1CCNCC1 | -15.5% [at 42.5 µM] (inactive) | –
O=C(N[C@@H]1N=C(c2ccccc2F)c2cccc3c2N(CC3)C1=O)c1cc2ccccc2[nH]1 | -5.49% [at 42.5 µM] (inactive) | –
O=S1(=O)OCC2C(CO1)C1(Cl)C(Cl)=C(Cl)C2(Cl)C1(Cl)Cl (stereo not given) | -21.7% (inactive) | –
CCC(C)Nc1c([N+](=O)[O-])cc(C(C)(C)C)cc1[N+](=O)[O-] (stereo not given) | 1.76% (inactive) | –
O=Cc1ccccc1 | 7.27% (inactive) | –
CC1=C2C[C@H]3[C@@H](CC=C4C[C@@H](O)CC[C@@]43C)[C@@H]2CC[C@]12O[C@@H]1C[C@H](C)CN[C@H]1[C@H]2C | -31.8% [at 42.5 µM] (inactive) | –
Clc1cc(Cl)c(-c2cc(Cl)c(Cl)cc2Cl)cc1Cl | 2.18% [at 42.5 µM] (inactive) | –
CC(C)(C)c1ccc(OP(=O)(Oc2ccccc2)Oc2ccccc2)cc1 | -15.1% (inactive) | –
CCNS(=O)(=O)C(F)(F)C(F)(F)C(F)(F)C(F)(F)C(F)(F)C(F)(F)C(F)(F)C(F)(F)F | – | 65.7 µM (active)
